The list is not random: actives were taken first. Their share in the collection is about 2.5%.
ASK1 inh: ASK1 kinase inhibitors, primary screen, biochemical, AlphaScreen; Mitogen-activated protein kinase kinase kinase 5 (Homo sapiens), Q99683; AlphaScreen MKK6 phosphorylation by ASK1, luminescence; inhibition, % at 7.44 µM; 22,000 tested, 0.99% active; AID 1159602, 2016; in the data active means inhibition above about 35%
ULK1 primary: ULK1 kinase inhibitors, primary screen, biochemical, AlphaScreen. inhibition, % at 5.96 µM. AID 1259251, 2017. AlphaScreen Atg13 phosphorylation by ULK1, luminescence. Serine/threonine-protein kinase ULK1 (Homo sapiens), O75385. 30,000 tested, 1.9% active; in the data active means inhibition above about 43%
AlphaScreen intf: AlphaScreen signal interference by compounds, dose response, artefact control for ASK1 inhibitor project, biochemical, TruHits beads; 220 tested, 20% active; IC50, µM; shares compounds with ASK1 inh; signal interference counterscreen;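 active means IC50 of 10 µM or lower in the counterscreen; inactive means IC50 above 10 µM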;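 further: loss of AlphaScreen light from TruHits beads alone with no ASK1 enzyme present; potency of signal reduction so a low IC50 flags an assay artifact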
Hits are given with their value; n = inactive; x = no result shown; ! = a repeat was not active.

SMILES	ASK1 inh	ULK1 primary	others
Cc1ccc(-c2cccc3cnc(Nc4ccc(-n5cnc(C)n5)cc4)nc23)cn1	39	n	AlphaScreen intf=n
CCCNc1nc(Nc2ccc(N3CCOCC3)cc2)nc2c1ncn2C1CCCCC1	50.8	n	AlphaScreen intf=n
CC(C)n1c(NCc2cccnc2)nc2c(NCc3nc4ccccc4[nH]3)ncnc21	n	n
COc1cc(Nc2nc(N3CCc4ccccc4C3)nc3c2ncn3C2CCCCC2)cc(OC)c1OC	n	n
CN(C)c1ccc(C(=C2C=CC(=[N+](C)C)C=C2)c2ccccc2)cc1	x	n
Cc1cc(NCCc2ccc(O)cc2)nc(-c2ccc(C(=O)N3CCN(C)CC3)cc2)n1	n	n
COc1cc(Nc2nc(NC3CCN(Cc4ccccc4)CC3)c3ncn(Cc4ccc(C(F)(F)F)cc4)c3n2)cc(OC)c1OC	n	n
Cc1cc(NC2CCN(Cc3ccccc3)CC2)nc(Nc2cccc(N(C)C)c2)n1	50.0	n	AlphaScreen intf=8.58
COc1cc2nc(Nc3cnccn3)nc(NCCOc3ccccc3)c2cc1OC	n	n
Nc1nc(NCc2ccccc2)cc(N2CCC(N3CCOCC3)CC2)n1	n	n
c1ccc(Nc2cc(Nc3ccc4c(c3)OCO4)ncn2)cc1	n	n
COc1cc2nc(NC3CCN(Cc4ccccc4)CC3)nc(Nc3ccc(N4CCOCC4)cc3)c2cc1OC	39	n	AlphaScreen intf=8.3
COc1cc(NC(=O)c2cccc(-n3cc(NC(=O)Nc4ccc(-c5ccccc5)cc4)cn3)c2)cc(OC)c1OC	49	n	AlphaScreen intf=n
CN(C)CCNC(=O)c1ccc2c(c1)CC(c1nc3ncc(-c4ccnc(N)n4)cc3[nH]1)CO2 (stereo unspecified)	n	n
c1ccc(CCn2ncc(-c3ccnc(Nc4ccc(N5CCOCC5)cc4)c3)c2Nc2ccccc2)cc1	40.8	n	AlphaScreen intf=n
CC(C)n1c(Nc2ccc(N3CCOCC3)cc2)nc2c(Nc3ccccc3)ncnc21	n	n
CNC(=O)c1ccccc1Nc1cc(NC(=O)C2CCc3ccccc32)ncc1C(F)(F)F (stereo unspecified)	n	n
COc1cc2nc(NC3CCN(Cc4ccccc4)CC3)nc(Nc3cc(OC)c(OC)c(OC)c3)c2cc1OC	n	n
COc1cc2nc(Nc3nc4ccccc4n3C)nc(Nc3ccc(NC(C)=O)cc3)c2cc1OC	72	n	AlphaScreen intf=9.7
NC(Cc1ccc(-c2ccncc2)cc1)c1nc2ccc(-c3ccncc3)cc2[nH]1 (stereo unspecified)	n	n
CC(=O)c1cccc(-c2ccc(C(=O)NCCc3ccc(O)cc3)s2)c1	n	n
c1ccc2c(c1)OCC(c1nc(N3CCOCC3)c3cc(-c4cn[nH]c4)ccc3n1)O2 (stereo unspecified)	37.5	n	AlphaScreen intf=n
COc1cc(Nc2ncnc3nc(-c4ccc(C(N)=O)cc4)[nH]c23)cc(OC)c1OC	n	n
COc1cc2nc(Nc3ccc(N4CCOCC4)cc3)nc(Nc3ccccc3)c2cc1OC	56.2	n	AlphaScreen intf=8.51
c1nc2nc(Nc3ccc(N4CCOCC4)cc3)nc(Nc3ccc(N4CCOCC4)cc3)c2[nH]1	n	n
SMILES	ASK1 inh	ULK1 primary	others
CCCN(CCC)C(=O)c1ccc([N+](=O)[O-])c(C)c1	x	n
Cc1cnc(-c2ccc(C(N)=O)cc2)nc1Nc1ccc(N2CCOCC2)cc1	36.2	n	AlphaScreen intf=n
COc1nc(NCCO)nc(-c2cccc(C(C)=O)c2)n1	n	n
Cc1ncn(-c2ccc(Nc3ncc4cccc(-n5cccn5)c4n3)cc2)n1	n	45
O=C(Cc1ccccc1)Nc1cc(-c2ccnc(Nc3ccc(N4CCOCC4)cc3)c2)nn1CCc1ccccc1	n	n
CCn1c(=O)[nH]c2ncnc(-c3ccc(NC(=O)Nc4cccc(C(=O)NC(C)C)c4)cc3)c21	n	n
Cc1ccc(-c2cccc3cnc(Nc4cccc(C(=O)N5CCOCC5)c4)nc23)cn1	n	63.9
Cc1c[nH]c2ncnc(-c3ccc(NC(=O)Nc4ccccc4)cc3)c12	39.2	n	AlphaScreen intf=n
O=S(=O)(O)c1ccccc1O	x	n
CS(=O)(=O)c1ccc(-c2ccnc(Nc3ccc(C(N)C(F)(F)F)cc3)n2)cc1 (stereo unspecified)	n	n
O=C(Nc1ccccc1)c1ccnc(-c2csc3ccccc23)c1	n	n
CN1CCN(c2cc(-c3ccncc3)nc(-c3ccccn3)n2)CC1	x	n
O=C1CCCN1CCCNc1nc(NC2CCN(Cc3ccccc3)CC2)c2ncn(C3CCCCC3)c2n1	n	n
CC(C)NC(=O)c1cccc(NC(=O)Nc2ccc(-c3ccnc4[nH]ccc34)cc2)c1	38.6	n	AlphaScreen intf=n
Cc1cncc2c(S(=O)(=O)N3CC[C@H](NC(=O)[C@@H](N)Cc4ccccc4)C3)cccc12	n	n
COc1ccc(-c2ncc(C)c(Nc3ccc(N4CCOCC4)cc3)n2)cn1	n	n
CCC(CC)C(=O)Nc1nnc2n1CCCS2	x	n
Cc1nn(C)c(C)c1N1C(=O)c2cccc3cccc(c23)C1=O	x	n
CN(C)c1cccc(Nc2nc(Nc3ccc(N4CCOCC4)cc3)c3[nH]cnc3n2)c1	36	n	AlphaScreen intf=n
COc1ccc(NC(=O)C2CCCCN2S(=O)(=O)c2ccc(Cl)s2)cc1 (stereo unspecified)	x	n
COc1cc2nc(-c3ccccc3)nc(N)c2cc1OC	n	n
CC(C)n1c(Nc2ccccc2)nc2c(NC3CCN(Cc4ccccc4)CC3)ncnc21	n	n
O=C(NCc1ccccc1)c1cccc(NCc2ccc3c(c2)OCO3)n1	n	n
NC(=O)c1ccc(-c2cc(C(=O)Nc3ccc(Oc4ccccc4)cc3)ccn2)cc1	n	n
COc1ccc(Nc2cc(C)nc(N3CCN(C(=O)c4cccc(OC)c4)CC3)n2)cc1	x	n
SMILES	ASK1 inh	ULK1 primary	others
COc1ccc(-c2nc3ncnc(NC4CCN(Cc5ccccc5)CC4)c3[nH]2)cc1	n	n
Cn1ncc(-c2ccnc(Nc3ccc(N4CCOCC4)cc3)c2)c1Nc1ccccc1	n	n
Cc1nc(NCCN(C)C)cc(-c2cncc(-c3ccc(F)cc3)c2)n1	x	n
Cc1cnc(Nc2nc3ccccc3n2C)nc1Nc1ccc(N2CCOCC2)cc1	39	n	AlphaScreen intf=n
COc1cc2nc(Nc3nc4ccccc4n3C)nc(Nc3ccc(N4CCOCC4)cc3)c2cc1OC	67.4	n	AlphaScreen intf=n
CC(C)n1cnc2c(NC3CC3)nc(Nc3ccc(N4CCOCC4)cc3)nc21	n	n
c1ccc(Oc2ccc(Nc3ccnc(-c4csc5ccccc45)n3)cc2)cc1	n	n
COc1cc(Nc2nc(N3CCc4ccccc4C3)nc3c2ncn3C(C)C)cc(OC)c1OC	40.2	n	AlphaScreen intf=n
COc1cc2nc(Nc3ccc4ncccc4c3)nc(Nc3ccc(N4CCOCC4)cc3)c2cc1OC	n	n
CC(C)n1c(Nc2cccc(N(C)C)c2)nc2c(NC3CCN(Cc4ccccc4)CC3)ncnc21	38.2	n	AlphaScreen intf=n
COc1ccc(Nc2nc(NCc3cccc(C(F)(F)F)c3)c3cc(OC)c(OC)cc3n2)cc1	n	n
c1cc(-n2cnc3c(Nc4ccc(N5CCOCC5)cc4)nc(NCc4ccc5c(c4)OCO5)nc32)cs1	40.8	n	AlphaScreen intf=n
COc1ccc(CCNc2ccnc(Nc3cccc(N(C)C)c3)n2)cc1	38	n	AlphaScreen intf=n
